# This is a sample that favours compounds with a hit; in the whole collection about 13% have one here.
# USP8 inh – blocks human USP8 ubiquitin-rhodamine cleavage; inhibition, % at 20 µM; actives 4.2% (n = 47,000); AID 1645853; P40818; purified USP8, Ub-rhodamine cleavage fluorescence, 30 min
# USP28 inh – blocks human USP28 ubiquitin-rhodamine cleavage; Q96RU2; purified USP28, Ub-rhodamine cleavage fluorescence, 30 min; inhibition, % at 25 µM; actives 3% (n = 47,000); AID 1645857
# USP10 inh – blocks human USP10 ubiquitin-rhodamine cleavage; Q14694; purified USP10, Ub-rhodamine fluorescence, 60 min; inhibition, % at 20 µM; actives 1.1% (n = 47,000)
# USP17 inh – blocks human USP17 ubiquitin-rhodamine cleavage | actives 6.5% (n = 47,000) | A8MUK1 | purified USP17, Ub-rhodamine cleavage fluorescence, 3 h | inhibition, % at 50 µM
# USP30 block – human USP30 deubiquitinase inhibition; Q70CQ3; purified USP30, Ub-rhodamine cleavage fluorescence; inhibition, % at 25 µM; actives 5.3% (n = 47,000); AID 1645860
# Target sequence (Q70CQ3 whole entry, looked up): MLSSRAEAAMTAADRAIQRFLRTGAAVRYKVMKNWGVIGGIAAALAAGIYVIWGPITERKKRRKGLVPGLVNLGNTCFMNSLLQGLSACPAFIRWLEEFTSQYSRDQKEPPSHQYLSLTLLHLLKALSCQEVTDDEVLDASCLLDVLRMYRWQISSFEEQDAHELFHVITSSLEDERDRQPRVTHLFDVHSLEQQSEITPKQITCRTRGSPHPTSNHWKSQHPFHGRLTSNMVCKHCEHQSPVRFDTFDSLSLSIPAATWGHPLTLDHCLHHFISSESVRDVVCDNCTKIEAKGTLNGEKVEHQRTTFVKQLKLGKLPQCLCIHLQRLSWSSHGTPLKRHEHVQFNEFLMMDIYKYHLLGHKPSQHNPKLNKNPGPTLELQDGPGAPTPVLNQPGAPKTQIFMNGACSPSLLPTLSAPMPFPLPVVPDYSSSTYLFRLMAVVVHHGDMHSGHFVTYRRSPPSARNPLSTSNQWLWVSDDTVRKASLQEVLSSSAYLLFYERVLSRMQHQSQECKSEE
# OTUD3 block – blocks human OTUD3 ubiquitin-rhodamine cleavage | inhibition, % at 25 µM | purified OTUD3, Ub-rhodamine fluorescence, 2 h | AID 1645858 | Q5T2D3 | actives 0.7% (n = 47,000)
# Active calls of the source: *; / = no result given. Cut-off read from the data, not from the text of the source: active = inhibition above about 30%; inactive = the rest.
SMILES,USP8 inh,USP28 inh,USP10 inh,USP17 inh,USP30 block,OTUD3 block
O=C(c1nc(-c2ccncc2)no1)N1CCC2(CC1)OCCO2,31*,1,2,4,7,6
Cc1cccc(C)c1-n1nnnc1C1(N)CCC(C)CC1 (configuration not stated),17,13,0,21,33*,12
COc1cccc(C2SCC(=O)Nc3c2c(C)nn3-c2nc(C)cc(C)n2)c1 (configuration not stated),-6,-13,-3,-5,-11,-4
O=C(COC(=O)c1cnccn1)Nc1ccc(Cl)cc1C(=O)c1ccccc1,0,0,-3,11,-27,-6
CC(C)=CCOC(C)(C)[C@H]1OC2CC[C@@]3(C)C(CCC4Cc5c([nH]c6ccccc56)[C@@]43C)C23OC3[C@@H]1O (some centres not stated),40*,88*,76*,87*,84*,61*
CC1=C(O)C(=O)C=C2C1=CC=C1[C@@]2(C)CC[C@@]2(C)[C@@H]3C[C@](C)(C(=O)O)CC[C@]3(C)CC[C@]12C,46*,64*,81*,54*,-58,26
NC1(c2nnnn2-c2ccccc2)CCCCC1,1,/,0,7,/,7
Cc1ccc(C2SCC(=O)Nc3c2c(=O)[nH]n3C2CCCCCC2)cc1 (configuration not stated),73*,9,15,19,29,-4
O=C1CSC(c2cccc([N+](=O)[O-])c2)c2c(n(C3CCCCCC3)[nH]c2=O)N1 (configuration not stated),40*,8,10,/,28,19
CCC(=O)CCCCC[C@@H]1NC(=O)[C@H]2CCCCN2C(=O)[C@H]([C@@H](C)CC)NC(=O)[C@H](Cc2cn(OC)c3ccccc23)NC1=O,-15,13,0,36*,0,0
O=C1CSC(c2ccc3c(c2)OCO3)c2c(n(C3CCCC3)[nH]c2=O)N1 (configuration not stated),0,2,0,0,23,0
Cc1cc(C)nc(-n2nc(C)c3c2NC(=O)CSC3c2ccccc2F)n1 (configuration not stated),-6,2,-4,37*,87*,16
CC12CN3CC(C)(CN(C1)C3(C)C)C2=O,2,-6,0,3,8,0
O=C(NCc1cccnc1)c1cccn(Cc2ccc(Cl)cc2)c1=O,6,14,1,7,32*,7
CO[C@@H]1C[C@@H](C[C@H]2CC[C@H](C)[C@H]([C@@H](C)C(=O)O)O2)O[C@]2(O[C@](C)([C@H]3CC[C@@](C)([C@@H]4O[C@@H]([C@H]5O[C@@](O)(CO)[C@H](C)C[C@@H]5C)C[C@@H]4C)O3)C[C@H]2C)[C@@H]1C,2,20,18,17,34*,10
Cc1noc(C)c1CN1CC[C@H]2[C@H]1CCN2c1ncccn1,-55,-19,-10,-15,-77,-13
O=C1CSC(c2cccc([N+](=O)[O-])c2)c2c(n(C3CCCCC3)[nH]c2=O)N1 (configuration not stated),-46,-4,4,0,-11,-1
Cc1nn(C2CCCC2)c2c1C(c1ccc3c(c1)OCO3)SCC(=O)N2 (configuration not stated),-160,9,3,-12,30*,2
O=S1(=O)Cc2cnc(N3CCCC3)nc2[C@H]2CN(CC3CC3)C[C@H]21,-11,-6,0,-13,7,0
CCN(CC)C(=O)c1ccc(NC(=O)CN2CCc3cc(OC)c(OC)cc3C2)cc1,40*,11,0,12,10,4
CC[C@@]1([C@@H]2O[C@@H]([C@H]3O[C@@](O)(CO)[C@H](C)C[C@@H]3C)C[C@@H]2C)CC[C@H]([C@]2(C)CC[C@]3(C[C@H](O)[C@@H](C)[C@@H]([C@@H](C)[C@@H](O)[C@H](C)C(=O)O)O3)O2)O1,0,-20,0,-77,-13,-16
Cn1c(=O)[nH]c2nncnc2c1=O,34*,1,9,73*,-15,-12
CCOc1ccc(C2SCC(=O)Nc3c2c(=O)[nH]n3C2CCCC2)cc1 (configuration not stated),23,8,2,12,19,11

# Bioassay records: PubChem, Buhrlage Lab, Dana-Farber Cancer Institute and Novartis Institutes for BioMedical Research (Cambridge, Mass)
